From PubChem BioAssay (NCI)
This is part of a sample that, as a whole, favours compounds with a hit. Of some 79,000 tested, about 15% had one in any assay. The source made the active and inactive calls. No stated cut-off is given here; in the data, active means growth inhibition above about 70%; inactive means the rest.

Experiments:
[1] = NCI Yeast Anticancer Drug Screen. Data for the rad50 strain (AID 155);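 further: 0% = growth of vehicle-only cultures of the same strain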; settings: S. cerevisiae rad50 strain growth inhibition; at 50.0 µM; active compounds read high
Summary of the method: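 Relative growth inhibition (compound vs vehicle) was measured in yeast with a defined repair-gene alteration.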

[2] = NCI Yeast Anticancer Drug Screen. Data for the mec2-1 strain (AID 157); settings: S. cerevisiae mec2-1 strain, at 50.0 µM, active compounds read high
Summary of the method: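 mec2-1 yeast strain, carrying an alteration in DNA damage repair or cell cycle control, was exposed to compounds; growth inhibition was measured relative to vehicle-treated controls.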

[3] = NCI Yeast Anticancer Drug Screen. Data for the sgs1 mgt1 strain (AID 161);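 further: 0% = growth of cultures given vehicle only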; settings: S. cerevisiae sgs1 mgt1 strain, at 50.0 µM, active compounds read high
Summary of the method: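 Percent growth inhibition was derived by comparing compound-exposed mutant yeast with vehicle-exposed cultures. The strain carries alterations in DNA damage repair.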

[4] = NCI Yeast Anticancer Drug Screen. Data for the cln2 rad14 strain (AID 165);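 further: 0% = growth equal to vehicle treated cultures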; settings: S. cerevisiae cln2 rad14 strain, at 50.0 µM, active compounds read high
Summary of the method: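 Yeast carrying cln2 and rad14 alterations (cell cycle control and DNA damage repair) were exposed to compounds. Growth inhibition was measured against vehicle-treated controls.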

[5] = NCI Yeast Anticancer Drug Screen. Data for the bub3 strain (AID 167); settings: S. cerevisiae bub3 mutant strain, at 50.0 µM, active compounds read high
Summary of the method: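 Screening used yeast with an engineered genetic alteration affecting cell cycle control. Compound-exposed cultures were compared with vehicle cultures, and reduced growth was taken as inhibition.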

[6] = NCI Yeast Anticancer Drug Screen. Data for the mlh1 rad18 strain (AID 175); settings: S. cerevisiae mlh1 rad18 strain growth inhibition; at 50.0 µM; active compounds read high
Summary of the method: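 Growth inhibition of the yeast strain was measured after compound exposure and expressed relative to vehicle-treated controls. The strain carries defined defects in DNA damage repair.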

Measured: growth inhibition

N#Cc1c(N)nc([Se]CC(=O)c2ccc(Cl)cc2)c(C#N)c1-c1ccco1
inactive: [1] -7.45% | [2] -3.45% | [3] 2.3% | [4] 9.4% | [5] 4.1% | [6] 10.9%

CSCCNC(=O)CS(=O)(=O)c1ccc(N)cc1
inactive: [1] -10.3% | [2] -25.9% | [3] -7.65% | [4] -13.2% | [5] -2.35% | [6] -14.9%

CCC/C=C(\CC)COC(=O)Nc1ccccc1
inactive: [1] -1.15% | [2] -19.6% | [3] -9.55% | [4] -47.9% | [5] -31.1% | [6] -1.75%

CCOC(=O)C(N)CSSCC(N)C(=O)OCC (stereo not given)
inactive: [1] 5.55% | [2] -3.35% | [3] -4.4% | [4] -11.6% | [5] 8.95% | [6] -4.85%

O=C(OC(c1ccccc1)c1ccccc1)c1ccccc1C(=O)c1ccccc1
inactive: [1] -18.6% | [2] -15.1% | [3] -21% | [4] -16.6% | [5] -3.25% | [6] -36.1%

O=C1ON=C2C3CC4CC12CC1(C3)C(=O)ON=C41
inactive: [1] -3.05% | [2] -6.45% | [3] -3.8% | [4] -1.9% | [5] -12.1% | [6] -19.8%

CC(=O)Nc1cc(C)c(C(=O)OC(=O)c2cc(C)c(NC(C)=O)cc2C)cc1C
inactive: [1] 22.4% | [2] -10.1% | [3] 5.1% | [4] -57.6% | [5] -0.85% | [6] 6.2%

O=C(Nc1ccccc1F)c1c(O)nc2sccn2c1=O
inactive: [1] 50.4% | [2] -2.8% | [3] 38.5% | [4] -4.15% | [5] 38.1% | [6] 34%

CN1c2ccccc2N(C(=O)c2ccccc2)C(CC(=O)O)c2cccn21 (stereo not given)
inactive: [1] -22.4% | [2] -40.5% | [3] -33.1% | [4] 23.8% | [5] -45% | [6] -16.3%

CC(CCc1ccccc1)NC1=NCCO1 (stereo not given)
inactive: [1] -9.6% | [2] -12.2% | [3] -16.4% | [4] -23.6% | [5] -1.2% | [6] 2.7%

CNC(=O)OCc1c(-c2ccccc2)c(-c2ccccc2)n(C)c1COC(=O)NC
inactive: [1] 37.6% | [2] 22.5% | [3] 51.7% | [4] 15.8% | [5] 33.2%
active: [6] 87.8%

COc1cc2oc3cc(OC)c(OC)c(CC=C(C)C)c3c(=O)c2c(O)c1CC=C(C)C
inactive: [1] -1.45% | [2] -30.6% | [3] 0.15% | [4] 5.8% | [5] -30.6% | [6] 21.2%

O=C1CN(c2ccccc2)C(=O)CN1CCN1CC(=O)N(c2ccccc2)CC1=O
inactive: [1] -34% | [2] 14.8% | [3] -4.5% | [4] -2.3% | [5] -31.5% | [6] -8.6%

CN(C)C(=O)CCCC(=O)c1cccc([N+](=O)[O-])c1
inactive: [1] 9.55% | [2] 3.5% | [3] 3.7% | [4] 10.6% | [5] 16% | [6] -13.3%

O=CC(=O)c1cccc([N+](=O)[O-])c1
inactive: [1] 3.55% | [2] 7.75% | [3] -3.6% | [4] 11.4% | [5] -29.2% | [6] 10.4%

Nc1[nH]c(=S)[nH]c(=S)c1N
inactive: [1] -30.6% | [2] -8.6% | [3] -15.2% | [4] -44.8% | [5] -15.3% | [6] -25.4%

CC(=O)Nc1nnc(SCc2ccccc2)s1
inactive: [1] 9% | [2] 6.35% | [3] -4.4% | [4] -10% | [5] 3.4% | [6] -20.6%

COC1=CC(=O)C(C(C)=O)=C(O)C1=O
inactive: [1] 0.05% | [2] -7.95% | [3] -6.5% | [4] 4.7% | [5] -5.6% | [6] -4.05%

O=C(Nc1ccc(F)cc1)C(=O)C(C(=O)c1ccccc1F)C1OC(=O)c2ccccc21 (stereo not given)
inactive: [1] 2.8% | [2] -0.05% | [3] -10.6% | [4] 1.55% | [5] -0.35% | [6] 2.25%

O=C(C[N+]12CC=C(CO)C1C(O)CC2)c1ccc(Br)cc1 (stereo not given)
inactive: [1] 5.55% | [2] -6.25% | [3] -15.5% | [4] -24.4% | [5] 3.35% | [6] -4%
